Results taken from PubChem BioAssay AID1671190 (National Center for Advancing Translational Sciences (NCATS), 2021).
Screen size: about 580,000 compounds; about 6,100 (1.1%) were called active. Roughly 15% stayed inconclusive and do not appear here. Many of the other results were omitted from the sample, so actives are more common in it than they were. A number with no mark means an inactive call. Calls follow the shape of the dose curve; as a rule, active = well fitted inhibition curve with a large enough effect; inconclusive = small, poorly fitted or top-dose-only effect, or another doubt; inactive = no such curve, though single readings can be large or run the other way.
% is scaled to controls: 0 for no effect and ±100 for the full control effect; potency is read from the fitted curve at half-maximal effect.

The compounds below were run against Polyunsaturated fatty acid lipoxygenase ALOX12 (Homo sapiens) (UniProt P18054) (assay: Primary qHTS assay for inhibitors of human arachidonate 12S-lipoxygenase (ALOX12): Round 2). Details: purified 12hLO, xylenol orange hydroperoxide absorbance; series mostly up to 108 µM; activity change, negative = inhibition: at the top concentration.
Chain of Polyunsaturated fatty acid lipoxygenase ALOX12 (Homo sapiens) (P18054 whole entry, looked up): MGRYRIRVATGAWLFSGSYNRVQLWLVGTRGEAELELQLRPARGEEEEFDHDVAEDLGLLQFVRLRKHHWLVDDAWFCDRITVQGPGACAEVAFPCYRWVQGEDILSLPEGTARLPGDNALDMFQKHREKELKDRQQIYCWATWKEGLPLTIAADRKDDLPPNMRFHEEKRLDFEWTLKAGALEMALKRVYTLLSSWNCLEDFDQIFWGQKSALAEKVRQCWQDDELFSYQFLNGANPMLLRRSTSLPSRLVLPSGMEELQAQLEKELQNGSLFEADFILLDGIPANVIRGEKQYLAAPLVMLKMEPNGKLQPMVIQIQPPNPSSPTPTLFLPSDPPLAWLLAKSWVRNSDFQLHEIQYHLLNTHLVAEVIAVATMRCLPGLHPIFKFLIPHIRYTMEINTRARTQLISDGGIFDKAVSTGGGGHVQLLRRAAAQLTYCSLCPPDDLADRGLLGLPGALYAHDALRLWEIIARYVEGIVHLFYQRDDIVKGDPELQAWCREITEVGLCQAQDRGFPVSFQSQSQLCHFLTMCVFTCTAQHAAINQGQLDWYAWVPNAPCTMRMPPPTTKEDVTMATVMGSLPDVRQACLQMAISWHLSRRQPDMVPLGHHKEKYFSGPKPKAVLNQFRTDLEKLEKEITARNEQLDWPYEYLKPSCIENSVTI
In short: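 Purified human 12hLO at 150 nM in 25 mM Hepes, 0.01% Triton X-100, pH 7.0, preincubated 15 min at room temperature with compound. Reaction started with 40 uM arachidonic acid, 30 min at room temperature. Hydroperoxide measured by Fe-xylenol orange, 573/405 nm absorbance ratio.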
In the case of `O=C(CN1c2ccccc2S(=O)(=O)c2ccccc21)Nc1cccc(C(F)(F)F)c1`, the “activity change, negative = inhibition” value is reported as -26.5%. With `C=CCNC(=O)O[C@@H]1CC[C@]2(C)C(CC[C@@H](O)[C@H]2CC(=O)N2CCC[C@H]2CO)[C@]1(C)CO` (stereo partly specified) the “activity change, negative = inhibition” value was 4.47%. In the case of `FC(F)(F)c1ccccc1-c1cc(NCc2ccccc2)ncn1`, the Potency is reported as 15.8 µM (active). `Cc1oc(-c2ccccc2)nc1Cn1ncc2ccccc2c1=O` was tested, and the “activity change, negative = inhibition” value was -5.85%. `CCC(=O)Nc1cccc(C(=O)OCc2cc(=O)n3nc(CC)sc3n2)c1` was tested, and the “activity change, negative = inhibition” value was -15.1%. In the case of `CC(C)Oc1ccc(C(O)(CC[N+](C)(C)C)C2CCCCC2)cc1` (stereo unspecified), the Potency is reported as 11.2 µM (active). `CCc1nnc(NC(=O)COc2ccc3c(C)cc(=O)oc3c2)s1` was tested, and the “activity change, negative = inhibition” value was 4.96%. With `COc1cccc(CN2C[C@@H](F)[C@@H](OCc3nc4ccccc4n3C)C2)n1` the “activity change, negative = inhibition” value was 100% [at 176 µM]. `COc1cc(Br)c(/C=C(/C#N)C(=O)c2ccccc2)cc1O` was tested, and the Potency was 10 µM (active). For `O=C(CN1CCN(Cc2ccc(Cl)cc2)C1=O)NCc1ccc(F)cc1`, the “activity change, negative = inhibition” value was -16.3%. In the case of `CCc1ccccc1NC(=O)CSc1nc2ccccc2nc1C`, the “activity change, negative = inhibition” value is reported as -0.561%. With `Cc1cnc(CNc2cc(-c3c(C)noc3C)ncn2)cn1` the “activity change, negative = inhibition” value was -20.8%. With `CC(C)Cn1cnc2c1c(=O)n(CC(=O)OCc1ccc(F)cc1)c(=O)n2Cc1ccccc1` the “activity change, negative = inhibition” value was -0.353%. In the case of `COCCn1nc2n(c1=O)CCN(S(=O)(=O)c1ccc(Cl)s1)CC2`, the “activity change, negative = inhibition” value is reported as 7.1%. With `Cc1occc(=O)c1OCc1noc(C(=O)NCc2ccc(Cl)cc2)n1` the “activity change, negative = inhibition” value was 30.8%. `CCN(Cc1nc(-c2ccc(OC)c(OC)c2)no1)C(=O)Nc1cccc2ccccc12` was tested, and the “activity change, negative = inhibition” value was 6.76%. In the case of `COc1cccc(Oc2coc3cc(OC)ccc3c2=O)c1`, the “activity change, negative = inhibition” value is reported as 21.4%. In the case of `COc1ccc(C(=O)NCc2ccc(C)cc2)cc1S(=O)(=O)N1CCCC1`, the “activity change, negative = inhibition” value is reported as 30.3%. For `CC(=O)Nc1ccc2c3c(ccc([N+](=O)[O-])c13)CC2`, the “activity change, negative = inhibition” value was -4.52%. In the case of `Cc1ccc2cc(C(=O)NCc3cccnc3-n3cccn3)c(C)nc2c1`, the “activity change, negative = inhibition” value is reported as 7.82%. `Cc1ccc2nc(-c3ccco3)c(Cc3cccc(Cl)c3)n2c1` was tested, and the Potency was 25.1 µM (active). With `O=C(Nc1nc(-c2ccco2)c(-c2ccco2)s1)c1ccco1` the Potency was 31.6 µM (active). For `CCCNC(=O)C1(C)CCCN(Cc2cccc(C(F)(F)F)c2)C1` (stereo unspecified), the “activity change, negative = inhibition” value was -21.5%. For `Cc1ccc(-n2ncc3c(NNC(=O)C4CCCCC4)ncnc32)cc1`, the “activity change, negative = inhibition” value was -0.144%. `CC[n+]1c(C)n(-c2ccccc2)c2ccc(NC(C)=O)cc21` was tested, and the Potency was 39.8 µM (active). `COC(=O)C1=C(C)N=C2SC=C(CC(=O)NCc3ccccc3F)N2C1c1ccccc1Cl` (stereo unspecified) was tested, and the “activity change, negative = inhibition” value was 13.3%. In the case of `COC(=O)C1=C(C)Nc2nc3ccccc3n2C1c1cc(OC)c(O)c(OC)c1` (stereo unspecified), the “activity change, negative = inhibition” value is reported as -5.58%. `OC1CC([C@@H](Cc2ccccn2)NC2CCC3(CCNCC3)CC2)C1` (stereo partly specified) was tested, and the “activity change, negative = inhibition” value was -5.73%. `CCCCCC1CCC(C(=O)Oc2ccc(C#N)cc2)CC1` (stereo unspecified) was tested, and the “activity change, negative = inhibition” value was 1.66%. In the case of `Cc1ccc(C)c(NC(=S)NNC=O)c1`, the “activity change, negative = inhibition” value is reported as 36.4%. `CCCCCn1nc(C(=O)Nc2ccccc2OCC)c2ccccc2c1=O` was tested, and the “activity change, negative = inhibition” value was 37.9%. With `N#C/C(=C/NC(=O)c1ccccc1)C(=O)N1CCOCC1` the “activity change, negative = inhibition” value was 1.49%. For `CCOc1ccc(C(=O)NCc2n[nH]c(=O)c3ccccc23)cc1OCC`, the “activity change, negative = inhibition” value was 10.8%. For `COc1ccc(S(=O)(=O)N2CCN(Cc3ncc(-c4ccc(F)cc4)o3)CC2)cc1`, the “activity change, negative = inhibition” value was -18.3%. For `Cc1[nH]nc2c1C(c1ccccc1Br)C1=C(COC1=O)N2` (stereo unspecified), the “activity change, negative = inhibition” value was -14.3%. With `CCOc1cc(-c2ccc(O)c(OC)c2)cc(=O)c2c(C)oc(C)c12` the Potency was 7.08 µM (active). For `CCN1CN(Cc2ccccc2)CNC1=S`, the “activity change, negative = inhibition” value was -19.3%. `Cn1c(=O)n(C)c2cc(SCc3ccco3)c(NC(=O)c3ccc(C(C)(C)C)cc3)cc21` was tested, and the Potency was 8.91 µM (active). `O=c1oc2ccccc2cc1S(=O)(=O)c1cccc(Cl)c1` was tested, and the “activity change, negative = inhibition” value was -19.4%. In the case of `COC(=O)c1cc(C)nc2c1c(=O)n(Cc1cccc(Cl)c1)c(=O)n2-c1ccccc1`, the “activity change, negative = inhibition” value is reported as -23.8%. In the case of `CC(=O)c1c(N2CCN(c3ccc(F)cc3)CC2)nc(=S)n(-c2ccccc2)c1C`, the Potency is reported as 44.7 µM (active). In the case of `COc1ccc(C(O)(C2CCCCC2)C(CN2CCCC2)c2ccccc2)cc1` (stereo unspecified), the “activity change, negative = inhibition” value is reported as 0%. `CCN(CC(=O)NC(C)C)C(=O)Cn1c(=O)c2c(ncn2CC(C)C)n(Cc2ccccc2)c1=O` was tested, and the “activity change, negative = inhibition” value was 0.5%. For `O=c1cc2nc(-c3ccccc3)nc(SCCOc3ccc(Cl)cc3)n2[nH]1`, the “activity change, negative = inhibition” value was 0%. For `Cc1nc2sccn2c(=O)c1S(=O)(=O)NCCc1ccccc1`, the “activity change, negative = inhibition” value was 28.5%. For `CC(C)CNC(=S)NNC(=O)c1nn(C)cc1Cl`, the “activity change, negative = inhibition” value was -17.6%. `CC1=C[C@@H](CNC2CCN(C)CC2)[C@H](C(C)C)C[C@H]1Cc1nc2ccccc2[nH]1` was tested, and the “activity change, negative = inhibition” value was 34.7% [at 176 µM]. `CC1(c2ccccc2)N(Cc2ccc(O)cc2)C(=O)OC12CCN(Cc1ccc(C#N)cc1)CC2` (stereo unspecified) was tested, and the “activity change, negative = inhibition” value was -0.847%. `COCC1CN(Cc2cn(C)c3ccc(OC)cc23)CC12CCNCC2` (stereo unspecified) was tested, and the “activity change, negative = inhibition” value was 19%. `CC(C)Nc1nc(N(c2ccccc2)c2ccccc2)nc(-n2ccnc2)n1` was tested, and the “activity change, negative = inhibition” value was 51.5%. For `Cc1cccc(NC(=O)CSc2nc(-c3ccco3)cc(C(F)(F)F)n2)c1C`, the “activity change, negative = inhibition” value was -12.8%. With `COc1ccc(OCc2n[nH]c(=S)n2N)cc1` the Potency was 15.8 µM (active). For `C[N+](C)(C)CC#CCCCC#CC[N+](C)(C)C`, the Potency was 11.2 µM (active). For `N#Cc1ccc(OCC(O)CNCCC2=CCCCC2)cc1` (stereo unspecified), the “activity change, negative = inhibition” value was 5.82%. In the case of `O=C(Nc1cccnc1)[C@@H]1C[C@@H](c2ccc(F)cc2)N([S+](=O)([O-])c2ccccc2)C1`, the “activity change, negative = inhibition” value is reported as 10.5% [at 176 µM]. For `COc1ccc(-c2c(C)c3ccc(O)c(CN4CCCC4)c3oc2=O)cc1OC`, the “activity change, negative = inhibition” value was -10.4%. `CC(=O)Nc1ccc(Cl)c(-c2nc3cc(C)ccc3o2)c1` was tested, and the “activity change, negative = inhibition” value was 3.99%. `COCCCNC(=O)CCn1ccc2cc(S(=O)(=O)N3CCCCC3)ccc21` was tested, and the “activity change, negative = inhibition” value was -21.4%. For `CC(=O)N(c1ccc2oc(=O)sc2c1)S(=O)(=O)c1ccc(C)cc1`, the Potency was 8.91 µM (active). With `CCCNC(=O)NNC(=O)c1cn(C)c2ccccc12` the “activity change, negative = inhibition” value was -3.21%. For `COc1ccccc1NC(=O)c1cc2ccccc2cc1OCC(N)=O`, the Potency was 35.5 µM (active). With `CCCCCCCCCOc1ccc(C(=O)c2ccccc2)cc1` the “activity change, negative = inhibition” value was 19.7%. `CC(=O)C1=C(O)C(=O)N(c2ccc(Br)cc2)C1c1ccc([N+](=O)[O-])cc1` (stereo unspecified) was tested, and the Potency was 31.6 µM (active). `Cc1ccccc1NC(=O)C(C#N)=C1CCCCC1` was tested, and the “activity change, negative = inhibition” value was -8.66%. `Cc1ccc(-c2csc(C(C#N)=C(O)CN3CCN(C(=O)c4ccco4)CC3)n2)cc1` was tested, and the Potency was 44.7 µM (active). In the case of `O=C(NCc1ccccc1)c1cccc(NC(=O)C2CCCCC2)c1`, the “activity change, negative = inhibition” value is reported as -2.41%.
